Assay outcomes from PubChem.
miR122 inh: inhibitors of miR-122 in Huh7 cells; 340,000 compounds, 0.3% hits; AID 602342; Huh7 miR-122 Renilla luciferase sensor, 48 h; neutral wells = 0, positive control = 100; activation (reporter increase), % at 12.5 µM;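 active = mean replicate activation score at least 90 and every replicate individually at or above 90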;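 note: higher luciferase means less miR-122 activity so hits act as miR-122 inhibitors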
PGC1a acetyl inh: modulators of PGC1a acetylation; U2OS PGC1a acetylation, AlphaScreen anti-acetyl-lysine; with virally co-expressed GCN5 acetyltransferase; inhibition, % at 15.6 µM; 350,000 compounds, 0.17% hits;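 active = every replicate shows inhibition of at least 40%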
Statin myotox sup: suppressors of simvastatin-induced myotoxicity in C2C12 myotubes | ATP luminescence, 48 h; scaled: DMSO 0, geranylgeraniol control 100 | rescue of ATP level, % at 7.49 µM | 330,000 compounds, 0.78% hits;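 active = mean ATP rescue above about 67%, or every replicate alone reaching that limit, limit read from the data, passing the limit was not always enough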;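 note: myotubes were challenged with 10 µM simvastatin during compound exposure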
DENV2 CPE: protects cells from dengue virus 2 cytopathic effect | DENV2-infected cells, cytopathic effect rescue, plate reader | CPE inhibition, % at 9.99 µM | 350,000 compounds, 1.7% hits | AID 651640; in the data active = CPE inhibition above about 20%, passing the limit was not always enough; tested in BHK-21 cells
PvdQ acylase: blocks Pseudomonas aeruginosa PvdQ acylase activity | purified PvdQ acylase, fluorescence plate reader | AID 488965 | inhibition, % at 10 µM | 340,000 compounds, 0.063% hits; in the data active = inhibition above about 30%, passing the limit was not always enough
Of the large screens only hits and unclear results are named; the others gave an inactive call; [ ] = remark or other dose. In the library only some 2.2% were active in any assay of this set; here they are far more common.

O=C(Nc1cccc(F)c1)N1C[C@H]2[C@@H](c3ccccc31)[C@H](CO)N2C(=O)Cc1ccccn1	none (no result: PvdQ acylase)
CCOC(=O)Nc1cc(NC(=O)OCC)c(C)nc1C	none (no result: miR122 inh, Statin myotox sup)
CCc1sc(N2[C@H](C#N)[C@@H](c3ccccc3-c3ccc(F)cc3)[C@@H]2CO)nc1C	none (no result: miR122 inh, Statin myotox sup, PvdQ acylase)
CCCn1c(-c2ccc[nH]c2=O)nc2cc(C)c(C)cc21	DENV2 CPE 25 (no result: Statin myotox sup)
O=C(CN1C(=O)/C(=C\c2ccco2)SC1=S)Nc1ccc(O)cc1C(=O)O	Statin myotox sup 96
C[C@@H]1CCCCO[C@H](CN(C)S(=O)(=O)c2ccc(Cl)cc2)[C@@H](C)CN([C@@H](C)CO)C(=O)c2cc(NS(=O)(=O)c3cn(C)cn3)ccc2O1	DENV2 CPE inconclusive (no result: Statin myotox sup, PvdQ acylase)
C[C@H]1CN([C@@H](C)CO)C(=O)c2cccc(NC(=O)Nc3ccc4c(c3)OCO4)c2O[C@H]1CN(C)Cc1ccc(C(F)(F)F)cc1	none (no result: PvdQ acylase)
CN1[C@@H]2CN(C(=O)C3CCOCC3)c3ccccc3[C@@H]2[C@@H]1CO	DENV2 CPE 40 (no result: PvdQ acylase)
COc1ccc(S(=O)(=O)N2CCCCN3[C@H](CO)[C@H](c4ccc(C5=CCCC5)cc4)[C@@H]3C2)cc1	DENV2 CPE 141 (no result: PvdQ acylase)
O=C(c1cccc(F)c1)N1C[C@H]2[C@@H](c3ccccc31)[C@@H](CO)N2C(=O)c1cccc(F)c1	DENV2 CPE 21 (no result: PvdQ acylase)
C[C@H]1CCCCO[C@@H](CN(C)Cc2ccc(C(=O)O)cc2)[C@@H](C)CN([C@@H](C)CO)C(=O)c2cc(NC(=O)CCCN(C)C)ccc2O1	none (no result: Statin myotox sup, PvdQ acylase)
CN(CCc1ccccn1)C(=O)CCC1CCCN(C(=O)c2cccc(N(C)C)c2)C1 (centres undefined)	DENV2 CPE 34.6
CCCC#Cc1ccc2c(c1)O[C@H](CN(C)S(=O)(=O)c1cccc(F)c1)[C@@H](C)CN([C@@H](C)CO)S2(=O)=O	none (no result: PvdQ acylase)
CCN1C(=O)c2cccc3c(S(=O)(=O)NCCc4c[nH]c5ccccc45)ccc1c23	miR122 inh 498 (no result: PGC1a acetyl inh, DENV2 CPE)
C[C@H](CO)N1C[C@H](C)[C@H](CN(C)C)Oc2ncc(C#CC3CC3)cc2C1=O	DENV2 CPE 102 (no result: PvdQ acylase)
O=C1CN(C(=O)COC(=O)c2ccc(Cl)cc2)c2ccccc2N1	none (no result: miR122 inh, PGC1a acetyl inh)
C[C@H](CO)N1C[C@H](C)[C@H](CN(C)C(=O)Nc2ccccc2)Oc2ccc(NS(=O)(=O)c3ccccc3)cc2CC1=O	DENV2 CPE 33.6 (no result: PvdQ acylase)
O=C(c1ccncc1)N1CCCC(N2CCN(c3cccc(C(F)(F)F)c3)CC2)C1 (centres undefined)	DENV2 CPE 21 (no result: miR122 inh, PGC1a acetyl inh)
O=C(CC(F)(F)F)N1C[C@H]2[C@@H](c3ccccc31)[C@@H](CO)N2Cc1cccnc1	DENV2 CPE 27 (no result: PvdQ acylase)
C[C@H](CO)N1C[C@H](C)[C@H](CN(C)C(=O)Nc2cccc(F)c2)OCc2cn(nn2)CCCC1=O	none (no result: PvdQ acylase)
CO[C@@H]1CN(C)C(=O)c2cc(NC(=O)Nc3cccc(Cl)c3)ccc2OC[C@H](C)N(C(=O)Nc2c(C)noc2C)C[C@@H]1C	none (no result: DENV2 CPE, PvdQ acylase)
CCn1c(=O)n(CC)c2cc(N3CCCC3)c(NC(=O)c3ccc(C)cc3)cc21	DENV2 CPE 36
O=C(COC(=O)c1cccs1)NCc1ccco1	Statin myotox sup 131 (no result: DENV2 CPE)
CCCNC(=O)C[C@@H]1CC[C@H]2[C@@H](COc3ccc(NC(=O)c4cccs4)cc3C(=O)N2C)O1	DENV2 CPE inconclusive (no result: PvdQ acylase)
Cc1ccccc1-n1ncc2c1CC(C)(C)CC2NC(=O)c1ccncc1 (centres undefined)	none
Cc1cccc(C(=O)OCC(=O)NCc2ccc(Cl)cc2)c1	DENV2 CPE 29 (no result: PvdQ acylase)
C[C@@H]1CN([C@H](C)CO)C(=O)CCCn2nncc2CO[C@@H]1CN(C)Cc1ccccc1C(=O)O	none (no result: PvdQ acylase)
O=C(c1ccccc1F)N1CC[C@@H]2[C@H](CO)Nc3ccc(C#Cc4ccccc4F)cc3[C@@H]21	DENV2 CPE 62 (no result: PvdQ acylase)
CCCNC(=O)C[C@@H]1CC[C@H]2[C@@H](COc3ccc(NC(=O)c4cccc(C(F)(F)F)c4)cc3C(=O)N2C)O1	DENV2 CPE 24 (no result: PvdQ acylase)
COc1cc(S(=O)(=O)N(Cc2ccco2)C2CCCC2)ccc1-n1cnnn1	none (no result: DENV2 CPE)
COC(=O)c1ccc(OC(=O)c2cccs2)cc1	PvdQ acylase 55 (no result: miR122 inh, PGC1a acetyl inh, Statin myotox sup)
C[C@@H]1CCCCO[C@@H](CN(C)Cc2ccc(C(F)(F)F)cc2)[C@@H](C)CN([C@@H](C)CO)C(=O)c2cc(NC(=O)CCCN(C)C)ccc2O1	none (no result: Statin myotox sup, PvdQ acylase)
O=C(COc1ccccc1)Nc1nn[nH]n1	Statin myotox sup 112 (no result: DENV2 CPE)
COc1ccc(S(=O)(=O)N(C)C[C@@H]2Oc3ncc(-c4cc5ccccc5o4)cc3C(=O)N([C@H](C)CO)C[C@@H]2C)cc1	none (no result: PvdQ acylase)
Cc1ccc2nc(-c3cccc(Br)c3)c(Cc3ccsc3)n2c1	DENV2 CPE 24 (no result: miR122 inh, PGC1a acetyl inh, Statin myotox sup, PvdQ acylase)
S=C(Nc1ccccc1Cl)N(CCCN1CCOCC1)Cc1ccccn1	none (no result: PGC1a acetyl inh)
Cn1cc(C(=O)N/N=C/C2=C(N3CCOCC3)C(=C\c3ccccc3)/CC2)ccc1=O	none (no result: miR122 inh, PGC1a acetyl inh, Statin myotox sup, DENV2 CPE)
CCCOn1c(OCC(C)C)nc2ccccc2c1=O	none (no result: DENV2 CPE)
C[C@@H]1CN([C@H](C)CO)C(=O)Cc2cc(NC(=O)Nc3cccc4ccccc34)ccc2O[C@@H]1CN(C)CC1CC1	none (no result: PvdQ acylase)
C[C@@H]1CN([C@@H](C)CO)C(=O)Cc2cc(NS(=O)(=O)c3ccc(F)cc3)ccc2O[C@H]1CN(C)Cc1ccc2c(c1)OCO2	none (no result: PvdQ acylase)
COc1ccc(-c2sc3cc(OC)c(OC)cc3c2C#CCO)cc1	none (no result: miR122 inh, PGC1a acetyl inh)
C[C@@H]1CN([C@H](C)CO)C(=O)c2cc(C#CC3CC3)cnc2O[C@H]1CN(C)C(=O)Nc1ccccc1	DENV2 CPE 31 (no result: PvdQ acylase)
O=C(NC1CCCC1)[C@@H]1[C@@H](CO)[C@@H]2Cn3c(cccc3=O)[C@H]1N2Cc1cc(F)ccc1F	none (no result: PGC1a acetyl inh, PvdQ acylase)
CN1c2ccc(-c3cccc(C#N)c3)cc2[C@H]2[C@H](CCN2C(=O)CC2CC2)[C@H]1CO	none (no result: DENV2 CPE, PvdQ acylase)
C[C@H]1CN([C@@H](C)CO)C(=O)Cc2cc(NC(=O)C3CC3)ccc2O[C@H]1CN(C)CC1CCCCC1	none (no result: PvdQ acylase)
COc1ccc(NC(=O)Nc2ccc3c(c2)C(=O)N([C@H](C)CO)C[C@H](C)[C@H](CN(C)C(=O)Nc2ccc4c(c2)OCO4)OCCCC[C@@H](C)O3)cc1	DENV2 CPE 40 (no result: Statin myotox sup, PvdQ acylase)
CC(C)NC(=O)Nc1ccc2c(c1)CC(=O)N([C@@H](C)CO)C[C@@H](C)[C@H](CN(C)C(=O)Nc1ccc(F)cc1)O2	none (no result: PvdQ acylase)
C[C@H](CO)N1C[C@H](C)[C@@H](CN(C)Cc2ccc(Oc3ccccc3)cc2)Oc2c(NS(=O)(=O)c3ccc(F)cc3)cccc2C1=O	DENV2 CPE 39.1 (no result: miR122 inh, Statin myotox sup, PvdQ acylase)
CC(=O)c1ccc(OC2(C)CCN(Cc3ccc4ccccc4c3)C2)cc1 (centres undefined)	DENV2 CPE 116.8 (no result: PvdQ acylase)
COc1ccc(NS(=O)(=O)c2cc(C)ccc2NC(=O)c2cc(C)oc2C)cc1	miR122 inh 404 (no result: DENV2 CPE)
CCOC(=O)C1=C(CC)Nc2ccccc2N=C1NC(=O)c1ccc(S(=O)(=O)N(C)C)cc1	none (no result: DENV2 CPE)
Cc1nc(SCc2ccccc2C#N)n[nH]1	none
COc1ccc(NC(=O)Nc2ccc3c(c2)C(=O)N([C@H](C)CO)C[C@@H](C)[C@@H](CN(C)C(=O)Nc2ccc4c(c2)OCO4)OCCCC[C@@H](C)O3)cc1	none (no result: Statin myotox sup, PvdQ acylase)
Cc1ccccc1-n1ncc2c1CC(C)(C)CC2NC(=O)CSc1ccncc1 (centres undefined)	DENV2 CPE 108
CCc1cccc2c(C(=O)CN3C(=O)NC4(CCCCC4)C3=O)c[nH]c12	miR122 inh 115 (no result: PGC1a acetyl inh)
C[C@@H]1CN([C@@H](C)CO)C(=O)c2cccc(NC(=O)Nc3ccc(F)cc3)c2O[C@@H]1CN(C)Cc1ccc(C(F)(F)F)cc1	none (no result: PvdQ acylase)
Cc1noc(C)c1NC(=O)Nc1ccc2c(c1)C(=O)N([C@H](C)CO)C[C@H](C)[C@H](CN(C)C(=O)Nc1ccc3c(c1)OCO3)O2	none (no result: PvdQ acylase)
O=S(=O)(c1ccccc1)N1CC[C@@H]2[C@H]1c1cc(C#CC3CCCCC3)ccc1N[C@@H]2CO	DENV2 CPE 28 (no result: miR122 inh, Statin myotox sup, PvdQ acylase)
